Test results as given in PubChem BioAssay AID933 (National Center for Advancing Translational Sciences (NCATS), 2009).
Inconclusive results are not listed. Where a call stands in place of a potency, no number is given. Unmarked numbers belong to inactive results. Calls of active or inactive are those of the source. Calls come from the whole dose curve; as a rule, active = well fitted activation curve with a large enough effect in the signal ratio, with a control signal flat; inconclusive = small, poorly fitted or top-dose-only effect, or a change in a side signal; inactive = flat fitted curve, though single readings scatter; the % refers to the signal ratio.

Biological target: Thyrotropin receptor (Homo sapiens) (UniProt P16473)
Sequence (P16473 whole entry, looked up): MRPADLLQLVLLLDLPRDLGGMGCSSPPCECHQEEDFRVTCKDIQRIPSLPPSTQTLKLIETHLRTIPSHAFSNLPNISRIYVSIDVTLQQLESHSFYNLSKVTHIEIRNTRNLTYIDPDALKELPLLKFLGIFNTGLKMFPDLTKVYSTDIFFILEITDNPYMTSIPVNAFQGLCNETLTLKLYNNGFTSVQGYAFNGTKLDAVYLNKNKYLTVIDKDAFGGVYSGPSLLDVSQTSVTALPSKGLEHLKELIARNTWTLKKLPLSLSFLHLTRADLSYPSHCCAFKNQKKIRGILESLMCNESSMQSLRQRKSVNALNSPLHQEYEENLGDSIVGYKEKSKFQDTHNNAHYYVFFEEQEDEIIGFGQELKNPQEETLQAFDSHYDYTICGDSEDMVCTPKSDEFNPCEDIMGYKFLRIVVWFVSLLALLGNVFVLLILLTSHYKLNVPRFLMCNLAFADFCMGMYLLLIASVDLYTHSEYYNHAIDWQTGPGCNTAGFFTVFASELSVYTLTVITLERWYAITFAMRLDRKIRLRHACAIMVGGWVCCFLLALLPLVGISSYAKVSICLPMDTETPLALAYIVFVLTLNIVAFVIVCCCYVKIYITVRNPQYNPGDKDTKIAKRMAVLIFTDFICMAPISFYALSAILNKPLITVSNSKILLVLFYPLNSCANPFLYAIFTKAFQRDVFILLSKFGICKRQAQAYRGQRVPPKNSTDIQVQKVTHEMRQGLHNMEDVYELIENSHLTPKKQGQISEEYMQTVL
Test: Secondary Concentration-Response Assay for Agonists of the Thyroid Stimulating Hormone Receptor: HTRF Activity Detection;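 note: HEK 293 cells stably expressing human TSHR with RO 20-1724 phosphodiesterase inhibitor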
Conditions: HEK293-TSHR cells, cAMP HTRF ratio, 30 min; series mostly up to 91.7 µM
Procedure, shortened: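 Orthogonal confirmation in a separate TSHR-transfected HEK 293 line: cells in medium with 10 % FCS and 100 uM RO 20-1724 got compound for 30 min at room temperature. cAMP was measured by HTRF (d2-cAMP/anti-cAMP antibody), 615/660 nm emission.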

Row | Compound | Potency | activation
1 | COc1ccc(C(=O)N(Cc2ccccc2)Cc2ccc(OC)c(COc3ccc(NC(C)=O)cc3)c2)c(O)c1 | inactive | –
2 | CCCN1C(=O)c2ccccc2NC1c1ccc(OC)cc1OC (configuration not stated) | inactive | –
3 | CCOC(=O)c1cnc(-n2nc(C)cc2C)nc1-n1nc(C)cc1C | – | -0.245% [at 0.00035 µM]
4 | COc1cc(OC)cc(-c2nnc(SCC(=O)N(C(C)C)C(C)C)o2)c1 | – | 0.0275% [at 0.00035 µM]
5 | COc1ccc(CN(Cc2ccccc2)C(=O)c2ccccc2O)cc1 | inactive | –
6 | COc1ccc(C2Nc3ccccc3C(=O)N2Cc2ccccc2)cc1COc1ccc(C(N)=O)cc1 (configuration not stated) | inactive | –
7 | COc1ccc(C2Nc3ccccc3C(=O)N2Cc2ccco2)cc1OC (configuration not stated) | inactive | –
8 | COc1ccc(C(=O)N(Cc2ccco2)Cc2cccs2)cc1 | inactive | –
9 | CCN(CC)CCN1C(=O)c2ccccc2NC1c1ccc(N(C)C)cc1 (configuration not stated) | inactive | –
10 | COc1ccc(-c2ccc(-c3noc(C)n3)c(OC)n2)cc1 | – | -0.214% [at 0.00035 µM]
11 | COc1ccc(C=O)cc1COc1ccc(NC(C)=O)cc1 | inactive | –
12 | COc1ccc(-c2nc3ccc(NC(=O)COC(C)=O)cc3c(=O)n2Cc2ccccc2)cc1COc1ccc(NC(C)=O)cc1 | inactive | –
13 | COc1cc2c(N3CCOCC3)cc(O)c(CC(=O)Nc3ccccc3)c2cc1OC | – | 0.478% [at 0.00035 µM]
14 | CCOc1cc(C(=O)N(C)c2ccccc2)cc(OCC)c1OCC | – | 1.28% [at 0.00035 µM]
15 | CCOC(=O)c1ccc(NC(=O)c2ccc(CN3CCOCC3)cc2)cc1 | – | 0.768% [at 0.00035 µM]
16 | CCOc1cc(C2Nc3ccccc3C(=O)N2c2ccccc2)c(Br)cc1OCC(=O)O (configuration not stated) | inactive | –
17 | O=C1CC(c2ccco2)CC2=C1C(c1cccnc1)n1nc(C(F)(F)F)nc1N2 (configuration not stated) | inactive | –
18 | COc1ccc(C2Nc3ccccc3C(=O)N2Cc2ccco2)cc1COc1c(C)cccc1C (configuration not stated) | inactive | –
19 | CC(C)CC(=O)Nc1cccc(-c2cn3ccsc3n2)c1 | – | 0.105% [at 0.00035 µM]
20 | Cc1cc(Cl)c(S(=O)(=O)Nc2ccc3c(c2)OCO3)cc1OCC(N)=O | – | -1.33% [at 0.00035 µM]
21 | O=C1c2ccccc2NC(c2ccc3c(c2)OCO3)N1Cc1ccco1 (configuration not stated) | inactive | –
22 | Oc1ccccc1Cn1c(-c2ccccc2O)nc2ccccc21 | – | -0.344% [at 0.00035 µM]
